HSP90 inh = HSP90 refolding inhibition in rabbit reticulocyte lysate; inhibition, % at 5.6 µM; 290,000 compounds, 0.91% hits; luciferase refolding luminescence, 3 h;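 active = inhibition above the screen-wide mean plus 3 SD, computed separately per campaign, cut at about 16% in these data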;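 also: 0% = DMSO wells and 100% = 60 µM geldanamycin wells; inhibitors lower the luminescence because luciferase stays unfolded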
TWEAK Fn14 block = blocks TWEAK-Fn14 interaction in a reporter cell assay; TWEAK-stimulated Fn14 reporter cells, luciferase luminescence, 8 h; inhibition, % at 10 µM; 360,000 compounds, 2% hits; in the data active = inhibition above about 50%
HIF-2a inh = blocks HIF-2a reporter activity | 786-0 RCC cells HIF-2a reporter, luciferase luminescence, overnight | inhibition, % at 18.8 µM | 360,000 compounds, 0.72% hits;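 active = inhibition of the luminescence signal of 40% or more relative to plate controls, in a single-dose primary screen at 18.75 µM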
aSyn UTR inh = MLPCN primary screen, SNCA 5' untranslated region; alpha-synuclein 5'UTR reporter, inhibitor activity; inhibition, % (tested at 7.5 µM); 300,000 compounds, 0.82% hits; in the data active = inhibition above about 60%; inconclusive = no clear call, values can overlap the other calls;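 also: H4 neuroglioblastoma cells stably carrying SNCA 5'UTR luciferase fusion; 0% = DMSO wells and 100% = positive control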
C8 TRAIL sens = caspase-8 TRAIL sensitization; 360,000 compounds, 1% hits; NB7+C8 cells + TRAIL, ATPlite viability luminescence; inhibition (viability loss, TRAIL sensitization), % at 10 µM;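 active = compounds causing at least 50% loss of cell viability in the single-dose screen, relative to plate controls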
TROY signal inh = inhibitors of TROY-dependent NF-kB signaling; Q293 LMP1-TROYcd NF-kB luciferase reporter, 4 h; inhibition, % at 10 µM; 360,000 compounds, 0.98% hits;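 active = compounds whose plate-normalised and pattern-corrected inhibition of the luciferase reporter signal at the single screening dose is 50% or more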
The depositor's hits bear a star; ? = inconclusive; nt = not tested or not shown. Sampled rows, rich in hits. Any-hit rate of the full collection: about 3.9%.

SMILES | HSP90 inh | TWEAK Fn14 block | HIF-2a inh | aSyn UTR inh | C8 TRAIL sens | TROY signal inh
COCCCN(C(=O)CCOc1ccccc1C)c1c(N)n(Cc2ccccc2)c(=O)[nH]c1=O | nt | 0 | 13 | 9 | -5 | 20
CCOC(=O)C1(C)CCCCCN1C(=O)c1csnn1 (stereo not drawn) | nt | -3 | 5 | nt | 5 | 16
O=C(Nc1cccc(NC(=O)c2cccs2)c1)c1ccc([N+](=O)[O-])o1 | 33* | 20 | 25 | -69 | 34 | 12
COc1ccc(C2=CSC3=NCCN23)cc1F | 4 | -6 | 0 | 15 | 5 | 54*
Nc1ccc2oc(-c3cccc4ccccc34)nc2c1 | 0 | -1 | 87* | 71* | 6 | -11
N=C1SCC(=O)N1c1ncc(Cc2ccccc2Cl)s1 | -7 | 100* | -9 | 11 | -2 | 48
CCC(CC)C(=O)Nc1cccc(SC)c1 | 13 | nt | nt | 5 | nt | nt
CC(NC(C(=O)c1ccccc1)c1ccccc1)c1ccccc1 (stereo not drawn) | nt | -6 | -40 | nt | -10 | -11
CCc1nc2c(OCC(=O)c3ccc(F)cc3)cccn2c1N(C)C(=O)c1ccc(OC)cc1 | nt | -17 | -57 | nt | -2 | -30
COc1cc(CC(=O)N2c3ccccc3N=C(c3ccccc3)C2C(=O)NCc2ccccc2)cc(OC)c1 (stereo not drawn) | nt | nt | 9 | nt | 8 | nt
COC(=O)C[C@@H]1C=C[C@H](NC(=O)Cc2ccccn2)[C@@H](CO)O1 | nt | nt | 4 | nt | -6 | nt
CCCc1ccc(C(=O)NC(=O)c2ccccc2O)cc1 | 0 | 57* | -195 | -15 | 74* | 34
CC(C)N(C(=O)CSc1nnc(Cn2nnc3ccccc32)n1C)C(C)C | -5 | -8 | 6 | -31 | -2 | -1
COc1ccccc1NC(=O)C1=C(C)NC2=C(C(=O)CC(c3ccc(OC)c(OC)c3)C2)C1c1coc2ccccc2c1=O (stereo not drawn) | 16* | 42 | 24 | 37 | -3 | 16
OCCN1CCN(CC/C=C2/c3ccccc3CSc3ccccc32)CC1 | nt | 21 | 3 | 103* | 1 | -24
Clc1ccc(CN2CCc3c([nH]c4ccccc34)C2)cc1Cl | 2 | -2 | 27 | -19 | 54* | -3
CC(C)(C)c1ccc(C(=O)O/N=C(\N)Cc2cccs2)cc1 | nt | -153 | -63 | nt | 94* | -26
CCOc1ccc(Br)cc1CNc1ccc2c(c1)OCCO2 | 3 | 83* | 3 | -29 | -2 | 87*
O=c1nccc(N/N=C/c2ccccc2O)[nH]1 | 16* | 8 | -105 | -4 | 64* | -38
Cc1ccc(-n2c(C)cc(C(=O)COC(=O)C3=NNC(=O)CC3)c2C)cc1 | 1 | 16 | 50* | 11 | 2 | 5
C/C(=C\C(=O)c1ccc(C)cc1)Nc1cccc(O)c1 | -6 | -30 | -305 | -284 | 24 | 2
O=C(NNC(=S)NC(=O)c1ccc(F)cc1)c1cccnc1 | -2 | -4 | -12 | -17 | 9 | 7
CCN1CCN(c2cc(C)c3cc(NC(=S)N4CCCC(C)C4)ccc3n2)CC1 (stereo not drawn) | 31* | 86* | 13 | -44 | 21 | 83*
NC(=S)NN=C1c2ccccc2-c2c(F)c(F)c(F)c(F)c21 | nt | -1 | 13 | nt | 71* | 7
CCOc1ccc(NC(=O)/C(C#N)=C/c2cn(CC(=O)O)c3ccccc23)cc1 | -2 | 92* | 15 | 33 | -5 | -3
SMILES | HSP90 inh | TWEAK Fn14 block | HIF-2a inh | aSyn UTR inh | C8 TRAIL sens | TROY signal inh
CC(=O)NC(c1ccccc1)c1nc(-c2cc(F)cc(F)c2)cs1 (stereo not drawn) | nt | -7 | -63 | nt | 3 | -4
CC(=O)c1c(O)cc2c3c1OC(C)(C)C1CCC(C)(CC31)O2 (stereo not drawn) | nt | 79* | 12 | nt | 16 | 34
Cc1cccc2c(C(=O)N3CCCCC3)cc(-c3ccccc3)nc12 | 0 | -2 | 12 | 11 | 12 | 6
Cc1cccc(C(O)c2ncc(-c3ccc(C(F)(F)F)cc3)[nH]2)c1C (stereo not drawn) | nt | -63 | 14 | nt | -14 | 24
COC(=O)[C@@]1(C(C)C)N=C(c2cc(OC)c(OC)c(OC)c2)[C@]2(O1)C(=O)Nc1ccc(F)cc12 | nt | 1 | 11 | nt | 8 | -3
Cc1ccc(OCCNC(=O)[C@H]2O[C@@H](n3cnc4c(N)ncnc43)[C@H](O)[C@@H]2O)cc1C | nt | -16 | 0 | nt | 19 | 3
C#CCN1C(=O)S/C(=C\c2ccc(-c3ccc(Cl)c(C(=O)O)c3)o2)C1=O | 23* | -13 | -178 | -93 | 11 | -40
Nc1nc(-c2ccccc2)c(CCCOc2ccc(NC(=O)CBr)cc2)c(=O)[nH]1 | nt | -2 | -6 | nt | -10 | -2
O=[N+]([O-])c1ccc(S(=O)(=O)N2CCSC2c2ccco2)cc1 (stereo not drawn) | 12 | 19 | -2 | 10 | 2 | 16
OCCN=C1CCCc2c1[nH]c1ccc(Br)cc21 | -3 | 7 | -25 | 62* | 11 | 5
Cc1ccc(C(=O)/C=C/Nc2cccc(O)c2)cc1 | 4 | -1 | -225 | -194 | 83* | -40
COc1ccccc1N1CCN(Cc2ccc(OC)c(OC)c2OC)CC1 | 2 | -17 | 16 | 18 | 7 | 5
O=C(O)CN1C(=O)C2C3CCC(C3)C2C1=O (stereo not drawn) | nt | -6 | 6 | nt | -7 | -3
O=C(/C=C/c1ccc(Cl)c([N+](=O)[O-])c1)Nc1cccc(NC(=O)c2ccco2)c1 | -5 | 55* | -149 | -43 | 18 | 41
COc1cc(OC)cc(C(=O)Nc2ccc3c(c2)OCCO3)c1 | -1 | -21 | -235 | -123 | 51* | -42
CC(=O)NCN1CCN(CNC(C)=O)CC1 | 0 | 74* | 18 | 5 | -6 | -1
CCOC(=O)/C=C/C(=O)Nc1cccc([N+](=O)[O-])c1 | -5 | -20 | 4 | -7 | -30 | 3
COc1cccc(-c2oc3c(c2C(=O)OCCN(C)C)C(O)CCC3)c1 (stereo not drawn) | nt | -6 | -2 | nt | 8 | -20
COc1ccc(-c2nn(Cc3ccccc3)cc2C(=O)N2CCN(c3ncccn3)CC2)cc1 | nt | 6 | -1 | nt | -1 | 10
CC(C)CC1(C)NC(=O)N(CC(=O)Nc2ccccc2Br)C1=O (stereo not drawn) | nt | -13 | 12 | nt | -5 | -2
CN(CC(=O)Nc1ccccc1Br)C(=O)c1ccccc1OCc1ccc(Cl)cc1 | nt | -8 | 11 | nt | 4 | 6
CN1CCN(c2nc3cc(N4CCOCC4)ccc3s2)CC1 | nt | -13 | -168 | nt | -7 | -54
O=C1OC(/C(=C\Nc2ccc(F)cc2F)[N+](=O)[O-])c2ccccc21 (stereo not drawn) | 1 | 51* | -4 | -42 | -4 | 0
